# The whole screen tested about 65,000 compounds, of which about 45 (0.07%) were called active. Only a sample is shown. A number with no mark means an inactive call. Calls come from the whole dose curve.
# Test system: Schistosoma mansoni peroxiredoxin 2 (Prx2)
# Experiment: Schistosoma Mansoni Peroxiredoxins (Prx2)
# Details: S. mansoni Prx2 activity coupled to TGR/GSH (TGR is thioredoxin glutathione reductase), NADPH fluorescence loss, qHTS
# From the text: NIH Molecular Libraries Screening Centers Network [MLSCN]
# NIH Chemical Genomics Center [NCGC]
# David Williams [Illinois State University]
# Schistosoma mansoni, a causative agent of schistosomiasis, resides in the bloodstream of their host up to 30 years without being eliminated by the host immune attack. One proposed survival mechanism is the production of an antioxidant "firewall" that neutralizes the oxidative assault of the host's immune attack. Schistosoma mansoni peroxiredoxins (Prx) are important parasite antioxidant proteins that play a crucial role in redox balance mechanisms. […] First, the proteins are essential for the parasite survival. […] Third, the protein(s) is amenable for study at the molecular level and can be produced in bacteria in large quantities, in soluble and active form. Inhibition of Prx activity was screened in a coupled-enzyme format with reducing equivalents being transferred from NADPH to […] intermediate via thioredoxin/glutathione reductase (TGR)-catalyzed reaction, then from thioredoxin to hydrogen peroxide via Prx-catalyzed electron transfer. A decrease in the fluorescence intensity of NADPH was used to measure the enzyme activity. Purified S. mansoni TGR and Prx were provided by Professor David L. Williams, Illinois State University.
# NCGC Assay Protocol Summary:
# 100 mM phosphate buffer, pH 7.4, 10 mM EDTA, 0.01% Tween-20.
# 100 uM NADPH/25 nM TGR/700 uM GSH/50 nM Prx2 mixture in columns 1, 2, 5-48. Titration of control potassium antimonyl tartrate (PAT, from 1 mM, then 1:5) pin-transferred to lower half of column 2. Column 1 and upper half of column 2 are neutral (100% activity).
# Three uL of reagents were dispensed to 1536-well Greiner black plates. Compounds and controls (20 nL) were transferred via Kalypsys PinTool. The plates were incubated for 15 min at room temperature, and then a 1 uL aliquot of 400 uM NADPH/700 uM GSH was added, immediately followed by a 1uL aliquot of 2.5 mM H2O2 (to start the reaction). The plate was transferred to ViewLux (Perkin-Elmer) High-throughput CCD imager where kinetic measurements (every 30 sec, for a total of 8 min) of NADPH fluorescence were taken using 365 nm excitation/450 nm emission filter set. During dispense, enzyme-containing reagent bottles were kept submerged into 4 deg C water bath to minimize degradation.
# Keywords: NIH Roadmap, MLSCN, MLI, MLSMR, David Williams, Peroxyredoxin, Schistosoma mansoni, prx2, prx, , qHTS, NCGC
# Potency is the fitted concentration of half-maximal effect.
row,Compound,Potency [µM]
1,Nc1nc(N)c2[nH]c(CNc3ccc(C(=O)O)cc3)nc2n1,> 57
2,COc1ccccc1CCn1c(=O)c(-c2cn(C)c3ccccc23)nc2cncnc21,> 57
3,Cc1cc(N2CCCCC2)nc2ccc(Cc3ccc4nc(N5CCCCC5)cc(C)c4c3)cc12,> 11.4
4,CC(C)C[C@@H](CC(=O)N[C@@H](CCC(=O)O)CC(=O)O)NC(=O)[C@@H]1CCCC[C@H]1NC(=O)C[C@@H](NC(=O)C[C@H](CO)NC(=O)[C@@H]1CCCC[C@H]1N)C(C)C,> 25.6
5,O=c1c(CCc2ccccc2)nc2cnc(N3CCNCC3)nc2n1Cc1cccs1,> 57
6,CS(=O)(=O)N1CCC2(CCN(c3ccncc3)CC2)CC1,> 57
7,N[C@H](C(=O)O)c1ccc(C(=O)O)c(O)c1,> 57
8,Cc1cc(OCC(=O)O)c(Cl)cc1Cl,> 57
9,CC(C)NC(=O)N1CC[C@@]2(CCCN(C(=O)c3cccc(F)c3)C2)C1,> 57
10,Cn1c(=S)c2[nH]c(SCCCc3ccccc3)nc2n(C)c1=O,> 57
11,CN1CCC2(CC1)CCN(S(=O)(=O)c1ccccc1)CC2,> 57
12,Cc1cc2c(cc1C)NC1=C(N2)O[C@H](c2c[nH]c3ccc(COc4ccccc4)cc23)C1=O,> 57
13,O=c1c(-c2cc(F)cc(F)c2)nc2cnc(Oc3ccccc3)nc2n1C[C@H]1CCCO1,> 11.4
14,FC(F)(F)c1ccccc1-c1nc(-n2ccnc2)c2ccccc2n1,> 57
15,O=C(O)c1ccc(C(=O)O)c2c(C(=O)O)ccc(C(=O)O)c12,> 57
16,COc1ccccc1CNc1ncnc2ccc(-c3c(C)noc3C)cc12,> 57
17,CC(C)c1ccc2c([Si](C)(C)C)c3c(nc2c1)-c1cccc(=O)n1C3,> 57
18,COc1ccc2[nH]c3cc4c(=O)c5cc(OC)ccc5[nH]c4cc3c(=O)c2c1,> 57
19,Cc1cccc(CNc2ccnc(-c3cccnc3)n2)c1,> 57
20,C[C@@H](C(=O)Nc1ccc2ccccc2c1)[C@@H]1C[C@@]1(C)[C@@H](NC(=O)c1cccnc1)c1ccccc1,> 57
21,CCNc1ncc2ncc(=O)n(Cc3cccc(OC)c3)c2n1,> 57
22,Cc1c(C)c2c(c(C)c1O)CC[C@@](C)(CN1CCN(c3cc(N4CCCC4)nc(N4CCCC4)n3)CC1)O2,> 25.6

row,Compound,Potency [µM]
1,CN(C)C(=O)c1ccc(-c2cncnc2NC2CCNCC2)cc1,> 57
2,COc1ccc(Br)c2c1C[C@H](C(=O)O)CC2,> 57
3,COC(=O)[C@@H]1[C@H]2C[C@H]3c4[nH]c5cc(OC)ccc5c4CCN3C[C@@H]2C[C@@H](OC(=O)c2cc(OC)c(OC)c(OC)c2)[C@@H]1OC,> 57
4,O=C(c1ccc(F)cc1)C1CCN(CCCCc2ccccc2)CC1,> 57
5,Cc1ccnc(N)c1,> 25.6
6,COc1ccccc1CNc1cc(-c2ccccc2CN(C)C)ncn1,> 57
7,O=C(NCc1ccccc1)[C@H]1C[C@@H]1[C@H](NP(=O)(c1ccccc1)c1ccccc1)c1ccccc1,> 57
8,COc1ccccc1-c1nc(NCCNC(C)=O)c2ccccc2n1,> 57
9,O=C(c1cccc(F)c1)N1CCC2(CCCN(Cc3ccncc3)C2)CC1,> 57
10,O=c1cc(-c2ccccc2)[nH]c2nc(Cl)ccc12,> 57
11,O=c1cc(-c2ccc(O)c(O)c2)oc2cccc(O)c12,> 57
12,CC(C)C[C@@H](CC(=O)N[C@@H](CCC(=O)O)CC(=O)O)NC(=O)[C@@H]1CCCC[C@H]1NC(=O)C[C@@H](NC(=O)C[C@H](Cc1c[nH]c2ccccc12)NC(=O)[C@@H]1CCCC[C@H]1N)C(C)C,> 57
13,C[N+]1(CCN=C=NC2CCCCC2)CCOCC1,> 57
14,O=C(c1cc(C(F)(F)F)cc(C(F)(F)F)c1)N1CCC2(CC1)CN(c1ccncc1)C2,> 57
15,O=C(c1csnn1)N1CCC[C@@]2(CCN(Cc3nccs3)C2)C1,> 57
16,COC(=O)[C@@]1(Cc2ccc(F)cc2)[C@H]2c3cc(C(=O)N4CCCC4)n(Cc4ccc(OC(F)(F)F)cc4)c3C[C@H]2CN1C(=O)c1ccccc1,> 57
17,CC[C@]1(C)CC(=O)NC1=O,> 57
18,Cn1cc(-c2nc3cnc(N4CCNCC4)nc3n(CCC#N)c2=O)c2ccccc21,> 57
19,O=C(O)c1ccc(C(=O)c2ccccc2C(=O)O)cc1C(=O)O,> 57
20,O=C1c2ccccc2C(=O)N1CCCSc1ccccc1,> 57
21,O=C(O)COc1c(Cl)cc(Cl)c2cccnc12,> 57
22,COc1cccc(Cn2c(=O)c(-c3cc(F)cc(F)c3)nc3cnc(OC)nc32)c1,> 57

row,Compound,Potency [µM]
1,CCC[C@@H]1C[C@@]1(CCC)C(NC(=O)c1ccc(-c2ccccc2)cc1)c1cccc(Cl)c1 (some centres not stated),> 57
2,COc1cccc(-c2nc(Nc3ccncc3)c3ccccc3n2)c1,> 57
3,Clc1ccc(C(c2ccc(Cl)cc2)n2cc[n+](C[C@@H](OCc3ccc(Cl)cc3Cl)c3ccc(Cl)cc3Cl)c2)cc1,> 57
4,CC(=O)N1CCC2(CC1)CCN(c1ccncc1)CC2,> 57
5,CCOc1ccc(N=NS(=O)(=O)O)cc1,> 57
6,NCCNCC1CCNCC1,> 57
7,CN(C)c1cc2c(Nc3ccc4c(cnn4Cc4ccccc4)c3)ncnc2cn1,> 57
8,C[C@@H]1CC[C@H]2[C@H](C)[C@H]3[C@H](C[C@H]4[C@@H]5CC=C6C[C@@H](O)CC[C@@]6(C)[C@@H]5C[C@@H](O)[C@]34C)N2C1,> 57
9,CCNc1ncc2nc(CCc3ccccc3)c(=O)n(-c3ccc(OC)cc3)c2n1,> 57
10,Oc1c(Br)cc(CN(Cc2cc(Br)c(O)c(Br)c2)C2CCCCC2)cc1Br,> 57
11,COc1ccc(-n2c(=O)c(C)nc3cnc(N4CCOCC4)nc32)cc1,> 57
12,C[C@@H](N)[C@@H](C)Cc1ccccc1,> 57
13,CN1CCN2c3ccccc3Cc3ccccc3[C@@H]2C1,> 57
14,CNc1nc(-c2ccccc2OC)nc2ccccc12,> 57
15,O=C(Nc1ccccc1)N[C@H]1C[C@H](C(=O)O)Nc2cc(Cl)cc(Cl)c21,> 57
16,COc1ccc(C(=O)N/N=C2/C(=O)c3c(C)cc(C)cc3CC2(C)C)cc1,> 57
17,N#Cc1cc2[nH]c(=O)c(=O)[nH]c2cc1[N+](=O)[O-],> 25.6
18,c1cncc(CNc2ccnc(-c3ccc4c(c3)OCO4)n2)c1,> 57
19,O=C(c1csnn1)N1CCC2(CCN(Cc3nccs3)CC2)CC1,> 57
20,COCCNc1ncnc2ccc(-c3ccccc3CN(C)C)cc12,> 57
21,O=c1c(-c2ccc(F)cc2)nc2cnc(N3CCOCC3)nc2n1-c1ccccc1,> 11.4
22,CC(=O)/C(=N\N=C(N)N)c1ccccc1,> 57

row,Compound,Potency [µM]
1,COCCn1c(=O)c(-c2ccccc2)nc2cnc(N3CCOCC3)nc21,> 57
2,CN(C)c1ncc2nc(-c3ccc(F)cc3)c(=O)n(Cc3ccc(F)cc3)c2n1,> 57
3,O=C1NC(=O)[C@@](Cc2ccccc2)(c2cccnc2)N1,> 57
4,N#Cc1cccc(-c2ccc3ncnc(NCc4cccs4)c3c2)c1,> 57
5,O=C(Oc1ccc2c(c1)CN(Cc1ccccc1)CO2)c1ccccc1,> 57
6,O=C(O)c1nn(-c2ccc(Cl)cc2)c2c1C(=O)c1ccccc1C2=O,> 57
7,O=C(O)c1c(Br)c(Br)c(Br)c(Br)c1C1c2ccc(O)cc2Oc2cc(O)ccc21,> 57
8,c1ccc2c(Nc3ccncc3)nc(-c3ccc4c(c3)OCO4)nc2c1,> 57
9,CCON=C1C(C)(C)C(C)(C)C(C)(C)C1(C)C,> 57
10,Cc1ccc(-c2nn(CC(C)(C)C)c3ncnc(N)c23)cc1,> 57
11,CN/C(=C\[N+](=O)[O-])NCCSCc1csc(CN(C)C)n1,> 57
12,c1ccc2nc(C3=NCCN3)cnc2c1,> 57
13,Cc1[nH]c(N)nc(=S)c1CCCNc1ccccc1,> 57
14,COc1ncc2nc(-c3ccc(Cl)cc3)c(=O)n(C)c2n1,> 57
15,CCNc1ncc2ncc(=O)n(CCc3ccccc3)c2n1,> 57
16,COc1ccccc1-c1cc(NCc2cccs2)ncn1,> 57
17,O=C(c1csnn1)N1CCC2(CC1)CN(c1ncccn1)C2,> 57
18,COCCn1c(=O)c(-c2cccc(F)c2)nc2cncnc21,> 57
19,Cc1c2c(nc3ccccc13)-c1cccc(=O)n1C2,> 57
20,O=C(c1ccco1)N1CCC[C@@]2(CCN(c3ccccc3)C2)C1,> 57
21,COc1ccc(C(=O)N2CCC3(CC2)CCN(c2ccccn2)CC3)cc1,> 57
